# Results reported in PubChem BioAssay (NCATS).
# A number with no mark means an inactive call. Records with an inconclusive call do not appear. A call without a number means that no potency is given here. The source made the active and inactive calls. The call rests on the fitted dose curve; in most records, active means well fitted curve in the direction sought with a large enough effect; inconclusive means small, poorly fitted or top-dose-only effect, or another doubt; inactive means no such curve, though single readings can be large; an effect the other way counts as inactive or inconclusive. Where a SMILES comes first, the peptide text is derived from it. The star is where a group is joined. βNA = c1ccc2cc(N*)ccc2c1; Cbz = O=C(OCc1ccccc1)*
# Columns and labels:
# [1] = target: Glutathione peroxidase 1 (Homo sapiens) (UniProt P07203); test: Primary qHTS Assay for Inhibitors of Recombinant Selenoprotein Glutathione Peroxidase 1 (GPX1) (AID 1845191); further: nearly all actives have a fitted effect of over 65% in size
# Method in brief: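 GPX1 10 nM, GR 100 nM, GSH 1 mM, NADPH 0.5 mM, CHP 0.5 mM (final). 30-min cpd preincubation, RT. Ex340/Em450 read t=0, t=15 min.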
# [2] = target: Phospholipid hydroperoxide glutathione peroxidase GPX4 (Homo sapiens) (UniProt P36969); test: Primary qHTS Assay for Inhibitors of Recombinant Selenoprotein Glutathione Peroxidase 4 (GPX4) (AID 1845192); further: nearly all actives have a fitted effect of over 65% in size
# Method in brief: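 qHTS, GR-coupled: GPX4 200 nM + cpd 30 min RT → GSH 1 mM, NADPH 0.5 mM, GR 100 nM → CHP 0.5 mM start; fluor 340/450 at t0 and t15 min; no-enzyme wells as control.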
# [3] = target: Luciferin 4-monooxygenase (Photinus pyralis) (UniProt P08659); test: Primary firefly luciferase (FLuc) qHTS assay for identification of artifact compounds. (AID 1845220); further: nearly all actives have a fitted effect of over 60% in size
# Method in brief: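 In this counter-screen for luciferase artifacts, test compounds met substrate (10 uM each luciferin and ATP) before 10 nM enzyme started the reaction. Light output was measured 5 min later.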
# [4] = tested on: Nanoluciferase (engineered Oplophorus gracilirostris luciferase); test: Primary Nanoluciferase (NLuc) qHTS assay for identification of artifact compounds. (AID 1845222); further: potency means the concentration at half of the fitted maximal effect
# Method in brief: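 Using secreted nanoluciferase in S16 culture medium (0.22 um filtered, 1:55 dilution), compounds were preincubated 15 min at RT. Signal was generated with Nano-Glo reagent (1:100) over 5 min.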
# [5] = Primary redox qHTS assay for identification of artifact compounds. (AID 1845223)
# Method in brief: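 Redox-cycling detection via DTT (250 uM final) oxidation coupled to Amplex Red (25 uM)/HRP (250 mU/mL) in HBSS. 15 min preincubation plus 30 min after DTT, room temperature. Ex/Em 525/598 nm; 4-parameter Hill fit against DMSO and 10 uM DA3003.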
# [6] = Primary fluorescence-based thiol-reactive (MSTI) qHTS assay for identification of artifact compounds. (AID 1845221); further: nearly all actives have a fitted effect of over 65% in size; further: potency means the concentration at half of the fitted maximal effect
# Method in brief: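 A multi-concentration qHTS design tested compounds against 4 uM MSTI, pH 7.4 phosphate-buffered saline. Plates were protected from light for 1 h at room temperature before imaging fluorescence.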
# Phospholipid hydroperoxide glutathione peroxidase GPX4 (Homo sapiens), sequence (P36969 whole entry, looked up): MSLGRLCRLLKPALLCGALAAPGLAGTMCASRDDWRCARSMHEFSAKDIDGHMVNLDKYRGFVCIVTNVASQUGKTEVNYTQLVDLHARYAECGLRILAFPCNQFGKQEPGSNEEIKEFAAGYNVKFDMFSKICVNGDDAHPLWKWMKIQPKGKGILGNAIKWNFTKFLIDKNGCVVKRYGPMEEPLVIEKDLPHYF
# Glutathione peroxidase 1 (Homo sapiens), sequence (P07203 whole entry, looked up): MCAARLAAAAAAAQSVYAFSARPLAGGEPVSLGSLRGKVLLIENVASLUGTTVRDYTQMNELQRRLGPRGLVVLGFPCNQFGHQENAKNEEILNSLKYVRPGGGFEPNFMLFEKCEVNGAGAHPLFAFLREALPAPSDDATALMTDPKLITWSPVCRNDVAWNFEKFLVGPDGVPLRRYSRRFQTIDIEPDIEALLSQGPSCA
Compound,Potency [1],Potency [2],Potency [3],Potency [4],Potency [5],Potency [6]
Cc1nc(-c2cccnc2)sc1C(=O)Nc1ccccc1-c1cn2c(CN3CCOCC3)csc2n1,inactive,inactive,inactive,inactive,inactive,
C=C(C)C(O)COc1ccc(CC(=O)O)cc1 (centres undefined),inactive,inactive,inactive,inactive,inactive,
C[C@H](/C=C/[C@@]1(O)[C@H](C)CC(=O)CC1(C)C)O[C@@H]1O[C@H](CO[C@@H]2OC[C@@H](O)[C@H](O)[C@H]2O)[C@@H](O)[C@H](O)[C@H]1O,inactive,inactive,inactive,inactive,inactive,
CC(C)CC(NC(=O)OCc1ccccc1)C(=O)NC(CC(C)C)C(=O)NC(CCC(=O)O)C(=O)Nc1ccc2ccccc2c1 (stereo not drawn) (Cbz-Leu-Leu-Glu-βNA; configuration not given here),inactive,inactive,inactive,inactive,inactive,
CC(C)=CCc1cc(O[C@@H]2O[C@H](CO[C@@H]3OC[C@](O)(CO)[C@H]3O)[C@@H](O)[C@H](O)[C@H]2O)ccc1O,inactive,inactive,inactive,inactive,inactive,
C/C=C(\C)C(=O)OCC1OC(OC2OC(CO)C(O)C(O)C2O)C(O)C(O)C1O (centres undefined),inactive,inactive,inactive,inactive,inactive,
CC(=O)OC[C@@]12C(=O)C[C@@H](C)[C@]3(C[C@@H](c4ccoc4)OC3=O)[C@H]1CC[C@H](OC(C)=O)[C@]21CO1,inactive,inactive,inactive,inactive,inactive,
Cc1c(O)cc2c(c1O)COC1(O)CCCOC21 (centres undefined),inactive,inactive,inactive,inactive,inactive,
CC(=O)OC1CC2(C)C(CCC(C)C23Cc2c(O)cc4c(c2O3)CNC4=O)C(C)(C)C1O (centres undefined),inactive,inactive,inactive,inactive,inactive,
C=C[C@H]1[C@H](O[C@@H]2O[C@H](CO)[C@@H](O)[C@H](O)[C@H]2O)OC=C(C(=O)OC)[C@H]1CC=O,inactive,inactive,inactive,inactive,inactive,
COc1cc(O[C@@H]2O[C@H](CO[C@H]3OC[C@](O)(CO)[C@H]3O)[C@@H](O)[C@H](O)[C@H]2O)cc(OC)c1O,inactive,inactive,inactive,inactive,inactive,
CC(=O)OC1C(C)C2C(OC3OC(CO)C(O)C(O)C3O)OC=C(C(=O)O)C2C1OC(=O)c1ccccc1 (centres undefined),inactive,inactive,inactive,inactive,inactive,
C/C=C/C=C/C(O)=C1/C(=O)[C@]2(C)C3/C(=C(O)/C=C/C=C/C)C(=O)C4(C)C1[C@]1(C)O[C@@]4(O)[C@@]3(C)O[C@@]12O,inactive,inactive,inactive,inactive,inactive,
COc1cc(C[C@@]2(O)CO[C@@H](c3ccc(O[C@@H]4O[C@H](CO)[C@@H](O)[C@H](O)[C@H]4O)c(OC)c3)[C@H]2CO)ccc1O,inactive,inactive,inactive,inactive,inactive,
O=C(NCCN1CCCC1)c1cc(-c2ccc(CN3CCOCC3)cc2)nc2ccc(F)cc12,inactive,,inactive,inactive,inactive,inactive
CCOC(=O)CSc1nc2c(sc3ccccc32)c(=O)n1CCCN1CCCC1,inactive,,inactive,inactive,inactive,inactive
COC(=O)C(Cc1ccccc1)NC(=O)c1ccccc1 (centres undefined),inactive,inactive,,inactive,inactive,inactive
O=C(c1c2ccccc2cc2ccccc12)N1CCC(N2CCC[C@@H](C(=O)N3CCOCC3)C2)CC1,inactive,,inactive,inactive,inactive,inactive
CC(=O)O[C@H]1[C@H](OC(=O)C(C)C)[C@]2(C)OC3(CC[C@]2(C)[C@H]2CCC[C@]4(CO4)[C@]12C)COC(=O)C3 (some centres undefined),inactive,inactive,,inactive,inactive,inactive
COc1ccc2[nH]c(S(=O)Cc3ncc(C)c(OC)c3C)nc2c1 (centres undefined),inactive,,inactive,inactive,inactive,11.9 µM (active)
N[C@@H](CC(=O)Nc1ccc(Oc2cc(F)c(F)cc2Br)cc1)C(=O)O,inactive,inactive,inactive,inactive,inactive,
COc1cc(O)c(C(=O)O)c(CCc2ccccc2)c1,inactive,inactive,,,inactive,inactive

Compound,Potency [1],Potency [2],Potency [3],Potency [4],Potency [5],Potency [6]
CC(C)c1ccc2c(c1)CCC1[C@](C)(C(=O)O)CCC[C@]21C (some centres undefined),inactive,inactive,,inactive,inactive,inactive
Cn1c2ccc(NC(=O)c3ccccc3)cc2c(=O)n2nc(C(=O)O)cc12,inactive,inactive,,inactive,inactive,
CN1CCN(C2=Nc3ccccc3Nc3ccc(O)cc32)CC1,inactive,inactive,inactive,inactive,inactive,
CC(C(=O)Nc1cc(C#N)ccc1CCCC(=O)O)c1ccc(F)c2ccccc12 (centres undefined),inactive,inactive,inactive,,inactive,
COc1cc([C@@H](O[C@@H]2O[C@H](CO)[C@@H](O)[C@H](O)[C@H]2O)[C@@H]2CO[C@H](c3ccc(O)c(OC)c3)[C@H]2CO)ccc1O,inactive,inactive,inactive,inactive,inactive,
COc1cncc(C#Cc2ccccn2)c1,inactive,inactive,,inactive,inactive,inactive
CCC(C)/C=C(C)/C=C/C1=CC2=C(Cl)C(=O)C(C)(OC(C)=O)C(=O)C2=CN1C(CCCN=C(N)N)C(=O)O (centres undefined),inactive,,inactive,inactive,inactive,1.03 µM (active)
O=C(N[C@H](Cc1ccccc1)C(=O)O)c1sc2cc(F)ccc2c1Cl,inactive,inactive,,,inactive,inactive
COC(=O)[C@]1(C)CCC[C@@]2(C)C(=O)CC[C@H]3C(=O)C=C(CC[C@@H]21)C3O (some centres undefined),inactive,inactive,inactive,inactive,inactive,
COc1ccc2c(c1)C=C1Cn3c-2c(C2CCCCC2)c2ccc(cc23)C(=O)NS(=O)(=O)N(C)CCOCCN(C)C1=O,inactive,,inactive,inactive,,inactive
COc1c(-c2ccc(O)cc2)cc(OC)c2c1oc1cc(O)c(OC3OC(CO)C(O)C3O)cc12 (centres undefined),inactive,inactive,,inactive,inactive,4.62 µM (active)
CC(=O)NC(Cc1c[nH]c2ccccc(=O)c12)C(=O)O (centres undefined),inactive,,inactive,inactive,,5.32 µM (active)
CCC(C)/C=C(C)/C=C/C1=CC2=C(Cl)C(=O)C(C)(O)C(=O)C2(O)C(OC)O1 (centres undefined),inactive,inactive,inactive,inactive,inactive,
O=C(Nc1ccccc1)Nc1ccc(-c2ccc(C(=O)C3CCCC3C(=O)O)cc2)cc1 (centres undefined),inactive,inactive,,inactive,inactive,inactive
CCOC(=O)c1ccc(NC2CCCCC2)c(N)c1,inactive,inactive,,inactive,,
COC(=O)C(CC1(O)c2ccccc2N2C(=O)C(CC(C)C)NC21)n1cnc2ccccc2c1=O (centres undefined),inactive,inactive,inactive,inactive,inactive,
O=C(O)C1(c2ccc(-c3ccc(Cl)c(Cl)c3)c(F)c2)CC1,inactive,inactive,,16.9 µM (active),inactive,inactive
C/C=C/C=C/C=C/C(=O)O[C@@H]1[C@@H](OC)C2=C(C(=O)N(C(CCC(=O)O)C(=O)O)C2)[C@@]2(C)CCCC(C)(C)[C@H]12 (some centres undefined),inactive,inactive,,inactive,inactive,inactive
N=C(N)c1ccc2nc(-c3cc(CC(=O)NC(CC(=O)O)C(=O)O)cc(-c4cc(S(N)(=O)=O)ccc4O)c3O)[nH]c2c1 (centres undefined),inactive,inactive,,inactive,inactive,2.12 µM (active)
COC(=O)c1cc(OC)cc(OC)c1C(=O)c1c(OC)cc2c(c1O)C1CCC(O)C(C)(O2)O1 (centres undefined),inactive,inactive,,inactive,,
COc1ccc(NC(=O)c2ccc(-c3ccc(C(N)=O)cc3C)cc2)cc1N1CCN(C)CC1,inactive,inactive,inactive,,inactive,
CCOc1ccc(-c2cc(NC(=O)c3c(F)cccc3F)c(C(=O)O)s2)cc1,inactive,inactive,,12 µM (active),inactive,inactive
